These results are taken from PubChem BioAssay AID2314 (National Center for Advancing Translational Sciences (NCATS), 2010).

About 37,000 (12%) of roughly 300,000 compounds were called active. Only a selection was taken, and actives are over-represented in it overall. A number with no mark means an inactive call. Rule as the data show it: active = max response mostly above about 13% (no sharp cut-off); inactive = mostly below about 14%.

The assay in a line: Cycloheximide Counterscreen for Small Molecule Inhibitors of Shiga Toxin. Also: read at 38.3 µM for the half of the compounds with a filed dose; 0% is about no effect. The following applies: cell reporter, cycloheximide protein synthesis inhibition counterscreen; active compounds read high. For orientation: The purpose of a counterscreen is to sort out artefacts and off-target activity.
Regarding `CC(C)(C)c1ccc(C(=O)N2CCC(C(=O)N3CCCCC3)CC2)cc1`, the max response is -2.39%. In the case of `COCc1cc(=O)n2[nH]c(C)c(-c3ccccc3)c2n1`, the max response is 1.24%. Take `Cc1ccc(-n2ncc3c2CC(C)(C)CC3NC(=O)CCc2cnn(C)c2)cc1` (stereo unspecified): the max response is -4.22%. `CC1(C)Oc2ccc3ccc(=O)oc3c2/C(=N/O)C1=O`: the max response was 7.27%. Turning to `COc1ccccc1C(=O)Nc1ccnn1C1CCN(Cc2cnn(C)c2)CC1`, the max response is 0.446%.

For the compound `CCOC(=O)C1CCCN(S(=O)(=O)c2ccc(-n3cnnn3)c(C)c2)C1` (stereo unspecified), the max response was -3.27%. As for `O=C(CN1C(=O)COc2ccc(Cl)cc21)N1CCOCC1`, the max response is -0.636%. As for `O=C(/C=C/Nc1ccc(S(=O)(=O)Nc2cnc3ccccc3n2)cc1)c1cccnc1`, the max response was 19.6% (active). On to `CNC(=S)N/N=C1\C2CN3CCN(C2)CC1(c1ccccc1)C3`, for which the max response is 0.185%. On to `CNC(=O)[C@]1(C(F)(F)F)C[C@H](CCc2ccccc2)CCCO1`, for which the max response is 3.47%. In the case of `CCc1cccc(NC(=O)CCNS(=O)(=O)c2cccc3nonc23)c1`, the max response is -2.33%. Consider `O=C(NNS(=O)(=O)c1ccccc1C(F)(F)F)c1cc2ncc(C(F)(F)F)cc2s1`, for which the max response was -2.52%. To `O=C(Nc1ccnn1C1CCN(Cc2cccc(OCCO)c2)CC1)C1CCCC1` belongs -3.51%; to `Cc1ccc(-n2c(SCC(=O)NCCC3=CCCCC3)nc3n[nH]c(C)c3c2=N)cc1Cl`, -7.25%; to `C/C(CC(=O)Nc1cccc(F)c1)=N\NC(=O)C(=O)NC1CCCCC1`, 12.1% (active). The result for `CC(=O)c1ccc(OCCN2CCOCC2)cc1` reads 3.75%; that for `O=C(Nc1ccccc1N1CCN(C(=O)c2ccccc2)CC1)c1ccco1`, -3.96%. Turning to `COC(=O)c1ccc(CSc2nncn2N)cc1`, the max response is 2.72%. For the compound `O=C(Nc1ccccc1)c1ccc2nsnc2c1`, the max response is 29.1% (active). Turning to `Cc1ccc(C(=O)Cc2nnc(C)s2)cc1`, the max response was 43.7% (active). As for `COC(=O)[C@@H](Cc1ccccc1)NC(=O)NCCc1ccccc1`, the max response was 6.92%. For `CCN(Cc1ccccc1)C(=O)CN1C(=S)NC(C)(C)CC1C` (stereo unspecified), the max response is -3.52%. On to `Cc1ccc(S(=O)(=O)N2CCC(C(=O)NCC3CCCO3)CC2)cc1` (stereo unspecified), for which the max response was -2.91%. The result for `O=C(C1CCN(Cc2ccc(Cl)cc2)CC1)N1CCN(Cc2ccc3c(c2)OCO3)CC1` reads -1.07%; that for `COc1ccccc1CNS(=O)(=O)c1ccc2c(c1)NC(=O)CS2`, 30.5%; that for `CC1CCN(Cc2nc(-c3ccc(Cl)cc3)no2)CC1`, 14.8% (active). On to `Cc1noc(C)c1CCC(=O)N1CCCC(CO)(Cc2ccccc2)C1` (stereo unspecified), for which the max response was 30.9% (active). On to `Cc1c(-c2ccccc2)cn2c1-c1ccc(C)n1CC2`, for which the max response is -3.8%.

As for `COc1ccc(N2CCN(C(=O)CSc3nc4cc(OC)c(OC)cc4cc3C#N)CC2)cc1`, the max response was 2.1%. As for `CCCCC(=O)Nc1cc(C)c2c(=O)oc3ccccc3c2n1`, the max response was 10.7%. As for `CCN(C(=O)CSc1ncn[nH]1)c1cccc2ccccc12`, the max response is 4.43%.

With `CC(=O)c1c(C)[nH]c(C(=O)COC(=O)c2cccc(S(=O)(=O)N(C)c3ccccc3)c2)c1C`, the max response was 6.94%.

On to `O=[N+]([O-])c1cccc(Nc2c3ccccc3nc3ccccc23)c1`, for which the max response was 4.55%. To `O=C(Nc1cc(S(=O)(=O)N2CCOCC2)ccc1Cl)c1cc(=O)c2ccccc2o1` belongs 2.68%; to `COc1ccc(-c2[nH]nc(-c3ccccc3)c2-c2nc3ccccc3[nH]2)cc1`, -1.76%; to `COC(=O)CCNc1ccc2c(c1)OCCO2`, 48.2% (active). For the compound `CCn1c(SCC(=O)c2ccc(Cl)s2)nnc1-c1cccs1`, the max response was 24.2% (active).

For `Cc1ccc(COc2ccc(C(=O)NN)cc2)cc1`, the max response is 15.8%.

For `O=C(CN1CCN(c2ccc(O)cc2)CC1)NC1CCCc2ccccc21` (stereo unspecified), the max response was -4.39%.

For the compound `COc1ccc(Nc2nnc(C)c3ccccc23)cc1`, the max response is 29.8% (active). `O=C(CN1CCc2cc3c(cc2C1)OCCCO3)Nc1ccccc1`: the max response is 5.97%. For the compound `COCC(C)NC(=O)c1ccc(-n2nc(C(F)(F)F)cc2-c2cccs2)cc1` (stereo unspecified), the max response was 1.01%. As to `C/C(=N\NC(=O)C1(C)CC1(Br)Br)c1ccc(C)cc1C` (stereo unspecified), the max response was 12.6%. With `CCOC(=O)c1ccc(NC(=S)Nc2cc(C)cc(C)n2)cc1`, the max response was -2.45%. Consider `O=C(Cn1c(COc2ccccc2)nc2ccccc21)Nc1cc(Cl)c(Cl)cc1Cl`, for which the max response is 6.88%. To `O=C(COc1ccc(Cl)cc1)NCCC1=CCCCC1` belongs -4.36%; to `Cc1cc(NS(=O)(=O)c2ccc(NC(=S)NC(=O)c3ccc(F)cc3Cl)cc2)no1`, -1.71%; to `Cc1ccc(N(CC(=O)Nc2cccc(N(C)S(C)(=O)=O)c2)S(C)(=O)=O)cc1`, -1.08%. The result for `O=C(/C=C/c1ccccc1)c1ccccc1O` reads 29.3% (active); that for `COc1ccc(/C=N/NC(=O)c2ccc(Cl)cc2)cc1COC(C)=O`, 1.21%. To `Cc1csc2ncc(C(=O)N(Cc3ccccc3)c3ccccn3)c(=O)n12` belongs -6.72%; to `O=C(CP(=O)(c1ccccc1)c1ccccc1)N1CCOCC1`, -5.81%. In the case of `O=C(Nc1cccc(Cl)c1)Nc1ccccc1NS(=O)(=O)c1cccs1`, the max response was 11% (active). For the compound `CC(C)(CCl)C(=O)Nc1ccc(Sc2ccc(F)cc2)cc1`, the max response is 31% (active).

In the case of `O=C(NCCCn1ccnc1)C1CCCN(S(=O)(=O)c2cc(Cl)ccc2Cl)C1` (stereo unspecified), the max response is -4.82%. `O=C(Cn1cncn1)N/N=C/c1c2ccccc2cc2ccccc12`: the max response is 10.8%.

As to `COc1ccc(-c2ccc(OC)c(C3C4C=CCC(C)C4C(=O)N3Cc3ccccc3)c2)cc1C` (stereo unspecified), the max response was 28.8%. Consider `Cc1c(C(=O)NC(C)C2CC3CCC2C3)cccc1[N+](=O)[O-]` (stereo unspecified), for which the max response is -3.79%. In the case of `CCCc1cc(=O)oc2cc(OCC(=O)Nc3ccc(CN4CCOCC4)cc3)c(Cl)cc12`, the max response was -3.2%. As for `Cc1cccc(N2C(=O)C3C(c4ccccc4)OC4(C(=O)c5ccccc5C4=O)C3C2=O)c1` (stereo unspecified), the max response was 7.54%. The result for `COCC(=O)Nc1ccc(Br)cc1` reads -0.947%. To `CC1CCN(CCC(=O)Nc2ccccc2)CC1` belongs 1.18%; to `O=C(COC(=O)C1CCCCC1)Nc1ccc([N+](=O)[O-])cc1`, 24.8% (active); to `COc1ccc(-c2nc3ccccc3n2CCC(C)C)cc1OC`, -2.09%. Regarding `COC(=O)c1cc(NC(=O)c2cccnc2)ccc1N1CCOCC1`, the max response is -2.96%. Consider `O=C(OCc1ccccc1F)c1ccc2c(c1)OCCO2`, for which the max response is 33% (active). Consider `S=C(NCCc1ccccc1)N1CCCCC1`, for which the max response was 60.3% (active).

In the case of `COc1ccc(NC(=O)CN2C(=O)CSc3ccc(S(=O)(=O)N4CCC(C)CC4)cc32)cc1`, the max response is 9.42%.

Take `NC(=O)Cc1ccc2sc(-c3ccccc3)nc2c1`: the max response was 75.6% (active).

Regarding `COc1cccc(C2c3[nH]c4ccccc4c3CCN2Cc2cccc(C)n2)c1` (stereo unspecified), the max response was -0.212%. Take `COc1ccc(-c2cc(C(=O)NCc3ccco3)no2)cc1OC`: the max response was 8.2%. Regarding `O=c1c2ccccc2c(-c2ccc(Br)cc2)nn1Cc1ccccc1`, the max response was -1.69%.

Take `CC(Cc1cccs1)N(Cc1ccc(Cl)cc1)C(=O)c1ccncc1` (stereo unspecified): the max response was -4.21%. As to `CCOc1ccc(C(=O)Nc2cc(OC)ccc2OC)cc1`, the max response was -3.82%. To `Cc1ccc2c(c1)N(CC(=O)N(Cc1ccccn1)Cc1ccco1)C(=O)C(C(C)C)O2` (stereo unspecified) belongs 8.51%. To `Clc1ccccc1SCc1nc2ccccc2[nH]1` belongs 52.8% (active). As for `C=CCc1cc(S(=O)(=O)c2ccc(O)c(CC=C)c2)ccc1O`, the max response was -2.33%. `Cc1ccc2nc(N3C(=O)C(O)=C(C(=O)c4ccco4)C3c3cccc(O)c3)sc2c1` (stereo unspecified): the max response was 23.5% (active). Consider `CCc1ccc(NC(=O)COC(=O)c2cccs2)cc1`, for which the max response was 51.3% (active). Turning to `COc1cc(CC(=O)N/N=C/c2ccccc2)c([N+](=O)[O-])cc1OC`, the max response was 16.2%. For `CCN(CC(=O)N1CCCC1)S(=O)(=O)c1ccc(F)cc1`, the max response was -0.599%.

Take `COCc1cc(C)nc2sc(C(=O)NC3CCCCC3)c(N)c12`: the max response was 11.4%.

With `COc1ccc(CSc2nnnn2-c2ccc(C(=O)O)cc2)cc1`, the max response was -3%. As for `COc1ccc(N2CCN(C(=O)CSc3nnc4ncccn34)CC2)cc1`, the max response is -1.32%. `Cc1ccc2c(c1)N(CC(=O)N1CCCC(C)C1)C(=O)CO2` (stereo unspecified): the max response was -3.96%. As for `CC(=O)Oc1cccc(N2C(=O)CC(Nc3ccc(N4CCOCC4)cc3)C2=O)c1` (stereo unspecified), the max response is 49% (active). For `CC(C)C(=O)Nc1c2c(nn1-c1ccccc1)CSC2`, the max response is -1.75%.

Consider `Cc1ccc(SCCC(=O)NC(C(C)C)C(C)C)cc1`, for which the max response was 1.28%. The result for `Cn1c(N)c(C(=O)COC(=O)C23CC4CC(CC(C4)C2)C3)c(=O)n(C)c1=O` reads -2.04%; that for `Cc1ccc(SCCC(=O)Nc2cc(C)on2)cc1`, 5.3%. For `CCOc1cc(NC(=O)c2ccccc2C(=O)O)c(OCC)cc1NC(=O)c1ccccc1F`, the max response was -0.886%. The result for `CCN(CC)c1ccc(/C=N/Nc2nc(C)cc(C)n2)c(O)c1` reads 22.2% (active); that for `CN(C)CCN(C(=O)C1CCCCC1)c1nc2cc3c(cc2s1)OCO3`, 15.2%. The result for `O=C(O)CCC(=O)Nc1ccc(OCC2CCCO2)cc1` (stereo unspecified) reads -3.29%; that for `COc1cc2ccccc2cc1C(=O)Nc1ccc(S(=O)(=O)Nc2cc(C)on2)cc1`, -2.65%. Consider `O=C(Oc1ccc(Br)cc1)c1cccnc1`, for which the max response is 7.39%.
